Data from PubChem BioAssay (NCATS).
Where “and” joins values, the source holds several entries; their conditions need not be identical. Equal entries are not always repeated. Records with an inconclusive call do not appear. Where a call stands in place of a potency, no number is given. Calls of active or inactive are those of the source. Unless noted, the call rests on the fitted dose curve; in most records, active means well fitted curve in the direction sought with a large enough effect; inconclusive means small, poorly fitted or top-dose-only effect, or another doubt; inactive means no such curve, though single readings can be large; an effect the other way counts as inactive or inconclusive.

Assays:
[1] = Quantitative high throughput screen for delayed death inhibitors of the malarial parasite plastid, 48 hour incubation (AID 488752); further: nearly all actives have a fitted effect of over 65% in size; further: potency means the concentration at half of the fitted maximal effect
Procedure, shortened: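 Luciferase-expressing P. falciparum in RBCs, 2% Hct, 0.1% parasitemia final; RPMI 1640 + 0.5% Albumax; 48 h, 37 C, 5% CO2; luminescence readout, signal drop = growth inhibition.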

[2] = molecular target: Thioredoxin reductase 1, cytoplasmic (Rattus norvegicus) (UniProt O89049); experiment: qHTS Assay for Substrates of Mammalian Selenoprotein Thioredoxin Reductase 1 (TrxR1) (AID 488772);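 further: series mostly up to about 57 µM; a drop in NADPH fluorescence below the no-compound background marks a TrxR1 substrate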
Procedure, shortened: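 In this dual-purpose format, potential substrates are identified from the first fluorescence read after selenite addition, not from the 8-minute delta. Rat enzyme is preincubated with NADPH and then with compound at ~22 deg C.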

[3] = molecular target: Thioredoxin reductase 1, cytoplasmic (Rattus norvegicus) (UniProt O89049); experiment: qHTS Assay for Inhibitors of Mammalian Selenoprotein Thioredoxin Reductase 1 (TrxR1) (AID 488773); conditions: Potency: inhibition; further: nearly all actives have a fitted effect of over 40% in size; further: potency means the concentration at half of the fitted maximal effect
Procedure, shortened: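 Inhibition is scored from the loss of NADPH fluorescence between first and last reads of an 8-min kinetic run. Selenite (400 uM) was the substrate, added after 15 min compound preincubation at room temperature.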

[4] = molecular target: Flap endonuclease 1 (Homo sapiens) (UniProt P39748); experiment: qHTS Validation Assay for the Inhibitors of Human Flap endonuclease 1 (FEN1) (AID 488816); further: potency means the concentration at half of the fitted maximal effect
Flap endonuclease 1 (Homo sapiens), sequence (P39748 whole entry, looked up): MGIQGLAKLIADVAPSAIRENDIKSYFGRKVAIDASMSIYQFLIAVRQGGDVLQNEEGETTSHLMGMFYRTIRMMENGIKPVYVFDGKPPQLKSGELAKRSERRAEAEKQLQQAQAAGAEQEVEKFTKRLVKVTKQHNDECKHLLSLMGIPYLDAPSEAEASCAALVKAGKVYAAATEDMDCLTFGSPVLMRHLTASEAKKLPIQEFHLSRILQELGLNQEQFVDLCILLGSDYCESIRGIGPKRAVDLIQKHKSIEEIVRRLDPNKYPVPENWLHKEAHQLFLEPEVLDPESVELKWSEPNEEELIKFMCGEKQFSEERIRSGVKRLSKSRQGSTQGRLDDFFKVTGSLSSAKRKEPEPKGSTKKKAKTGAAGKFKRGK
Procedure, shortened: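 qHTS format: compounds and 10 nM FEN1 incubated 15 min at room temperature before adding 50 nM substrate. Cleavage followed by reads at 0 and 15 min; normalized data fitted to a four-parameter Hill curve.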

[5] = molecular target: M-phase phosphoprotein 8 (Homo sapiens) (UniProt Q99549); experiment: qHTS Validation Assay for Inhibitors for MPP8 Chromodomain Interactions with Methylated Histone Tails (AID 488949); further: nearly all actives have a fitted effect of over 55% in size; further: potency means the concentration at half of the fitted maximal effect
Procedure, shortened: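 MPP8 (50 nM) was preincubated with biotinylated H3(1-18)K9me3 peptide (50 nM) in PBS pH 7.4, 0.01% Tween-20 for 30 min at room temperature, then with compounds for 30 min; binding was detected by AlphaScreen.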

[6] = molecular target: Chromobox protein homolog 1 (Homo sapiens) (UniProt P83916); experiment: qHTS Validation Assay for Inhibitors of HP1-beta Chromodomain Interactions with Methylated Histone Tails (AID 488953); further: nearly all actives have a fitted effect of over 50% in size; further: potency means the concentration at half of the fitted maximal effect
Chromobox protein homolog 1 (Homo sapiens), sequence (P83916 whole entry, looked up): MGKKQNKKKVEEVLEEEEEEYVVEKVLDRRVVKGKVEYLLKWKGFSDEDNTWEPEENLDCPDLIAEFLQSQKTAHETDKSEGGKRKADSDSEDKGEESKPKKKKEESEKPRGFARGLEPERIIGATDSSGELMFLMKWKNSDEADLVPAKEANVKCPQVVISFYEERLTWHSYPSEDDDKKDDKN
Procedure, shortened: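 AlphaScreen proximity readout: streptavidin donor and Ni-chelate acceptor beads, 10 ug/mL final, 30 min dark, RT. Complex of 50 nM HP1-beta and 50 nM b-H3(1-18)K9me3 formed 30 min, then compound-treated 30 min; PBS pH 7.4/0.01% Tween-20.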

[7] = molecular target: Methanococcus maripaludis chaperonin (MmCpn) (UniProt Q6LX38); experiment: High-Throughput Screening for Modulators of Cytosolic Chaperonin Activity: MmCpn Primary Screen (AID 488978);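 further: 50 nM MmCpn enzyme hydrolysing 30 µM ATP at 37 °C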
Methanococcus maripaludis chaperonin (MmCpn), sequence (Q6LX38 1-543): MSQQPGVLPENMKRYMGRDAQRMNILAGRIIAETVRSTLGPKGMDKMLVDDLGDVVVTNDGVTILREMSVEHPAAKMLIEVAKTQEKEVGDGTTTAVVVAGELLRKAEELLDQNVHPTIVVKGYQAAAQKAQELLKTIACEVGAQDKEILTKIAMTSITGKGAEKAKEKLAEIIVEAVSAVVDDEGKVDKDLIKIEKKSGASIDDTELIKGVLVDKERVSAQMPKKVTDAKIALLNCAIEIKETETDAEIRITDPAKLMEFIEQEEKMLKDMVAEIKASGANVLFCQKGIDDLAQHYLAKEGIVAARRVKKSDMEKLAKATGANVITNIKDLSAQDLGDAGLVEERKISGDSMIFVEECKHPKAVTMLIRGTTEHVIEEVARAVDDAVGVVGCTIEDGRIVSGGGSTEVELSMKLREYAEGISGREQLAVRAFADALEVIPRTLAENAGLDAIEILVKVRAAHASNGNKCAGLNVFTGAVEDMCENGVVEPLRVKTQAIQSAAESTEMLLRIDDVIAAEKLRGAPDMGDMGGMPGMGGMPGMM
Procedure, shortened: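 MmCpn (50 nM final) was preincubated with compound 5 min at RT, then 30 uM ATP (final) was added and the reaction ran 10 min at 37C. ADP produced was detected by Transcreener HTRF (ex 320 nm; em 590/665 nm).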

[8] = molecular target: Transient receptor potential cation channel subfamily V member 1 (Homo sapiens) (UniProt Q8NER1); experiment: HTS Assay for Compounds that Act as Enhancers of the Vanilloid Receptor 1 (AID 488979)
Procedure, shortened: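 Calcium influx kinetics via Fluo-8 (480/520 nm) in TRPV1-expressing cells, 2000/well cultured overnight at 35.5C. Compound-alone read 3 min (agonist phase), followed by EC20 capsaicin challenge for 2 min (enhancer phase).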

[9] = molecular target: Thyrotropin receptor (Homo sapiens) (UniProt P16473); experiment: qHTS Assay for Antagonists of the Thyroid Stimulating Hormone Receptor (AID 488980); further: series mostly up to about 58 µM
Thyrotropin receptor (Homo sapiens), sequence (P16473 whole entry, looked up): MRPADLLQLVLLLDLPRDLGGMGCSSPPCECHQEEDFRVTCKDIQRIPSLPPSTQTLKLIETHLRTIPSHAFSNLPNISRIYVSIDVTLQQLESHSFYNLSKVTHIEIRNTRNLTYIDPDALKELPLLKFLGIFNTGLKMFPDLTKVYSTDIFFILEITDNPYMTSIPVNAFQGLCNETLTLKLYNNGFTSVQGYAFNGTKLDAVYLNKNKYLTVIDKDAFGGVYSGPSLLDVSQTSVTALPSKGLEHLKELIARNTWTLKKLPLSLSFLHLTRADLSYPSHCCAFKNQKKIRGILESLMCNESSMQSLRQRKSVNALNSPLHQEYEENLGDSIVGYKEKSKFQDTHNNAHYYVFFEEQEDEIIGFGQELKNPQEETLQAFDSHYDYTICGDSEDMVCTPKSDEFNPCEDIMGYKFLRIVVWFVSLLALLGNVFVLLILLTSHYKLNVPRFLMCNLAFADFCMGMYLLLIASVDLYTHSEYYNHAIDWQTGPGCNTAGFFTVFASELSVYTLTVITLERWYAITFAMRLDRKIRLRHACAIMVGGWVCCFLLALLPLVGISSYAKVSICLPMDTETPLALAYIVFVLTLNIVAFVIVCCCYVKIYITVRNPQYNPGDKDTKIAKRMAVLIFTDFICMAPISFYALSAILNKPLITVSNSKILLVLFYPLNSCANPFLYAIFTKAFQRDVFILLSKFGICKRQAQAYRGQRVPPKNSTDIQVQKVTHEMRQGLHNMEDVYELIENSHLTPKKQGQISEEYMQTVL
Procedure, shortened: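 HEK293 cells transfected with human TSHR, suspended in HEPES-buffered HBSS with 70 uM RO 20-1724, were treated with compounds plus TSH at EC80 (4 nM final). cAMP was measured by competitive HTRF (cryptate anti-cAMP antibody, cAMP-d2 acceptor).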

[10] = molecular target: D(1A) dopamine receptor (Homo sapiens) (UniProt P21728); experiment: HTS Assay for Allosteric Agonists of the Human D1 Dopamine Receptor: Primary Screen for Agonists (AID 488981); further: potency means the concentration at half of the fitted maximal effect
D(1A) dopamine receptor (Homo sapiens), sequence (P21728 whole entry, looked up): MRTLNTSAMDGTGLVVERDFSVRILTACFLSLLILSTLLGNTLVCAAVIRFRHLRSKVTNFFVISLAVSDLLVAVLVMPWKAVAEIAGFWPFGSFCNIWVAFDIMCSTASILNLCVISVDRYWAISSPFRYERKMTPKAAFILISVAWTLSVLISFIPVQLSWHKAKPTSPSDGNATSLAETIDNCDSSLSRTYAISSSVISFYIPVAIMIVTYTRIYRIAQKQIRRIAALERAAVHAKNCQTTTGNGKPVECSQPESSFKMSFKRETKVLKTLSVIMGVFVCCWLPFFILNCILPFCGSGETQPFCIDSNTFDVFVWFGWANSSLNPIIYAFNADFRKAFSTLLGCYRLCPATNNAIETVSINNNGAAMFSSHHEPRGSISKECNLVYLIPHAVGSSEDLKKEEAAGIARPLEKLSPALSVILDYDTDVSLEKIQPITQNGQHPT
Procedure, shortened: (§1)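 Calcium flux in an inducible, force-coupled HEK293 Trex D1 line (overnight at 30 C): agonist mode is the 180 s kinetic read after compound; potentiator mode is the following 180 s read after dopamine at EC20.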

[11] = molecular target: D(1A) dopamine receptor (Homo sapiens) (UniProt P21728); experiment: HTS Assay for Allosteric Agonists of the Human D1 Dopamine Receptor: Primary Screen for Potentiators (AID 488982); further: potency means the concentration at half of the fitted maximal effect
Procedure, shortened: as §1

[12] = molecular target: D(1A) dopamine receptor (Homo sapiens) (UniProt P21728); experiment: HTS Assay for Allosteric Agonists of the Human D1 Dopamine Receptor: Primary Screen for Antagonists (AID 488983);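 further: calcium flux response to an EC80 dopamine challenge measured with no-wash dye; nearly all actives have a fitted effect of over 65% in size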; further: potency means the concentration at half of the fitted maximal effect
Procedure, shortened: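 Calcium flux readout, no-wash dye, inducible HEK293 T-REx D1 line (force-coupled). Compound added after 10 s baseline, 180 s kinetic read; then dopamine at EC80, further 180 s read.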

[13] = molecular target: ATP-dependent 6-phosphofructokinase (Trypanosoma brucei brucei) (UniProt O15648); experiment: qHTS Assay to Find Inhibitors of T. brucei phosphofructokinase: hit validation (AID 492961);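 further: luminescence reports ADP formed as PFK phosphorylates fructose-6-phosphate with ATP; series mostly up to about 51 µM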
ATP-dependent 6-phosphofructokinase (Trypanosoma brucei brucei), sequence (O15648 whole entry, looked up): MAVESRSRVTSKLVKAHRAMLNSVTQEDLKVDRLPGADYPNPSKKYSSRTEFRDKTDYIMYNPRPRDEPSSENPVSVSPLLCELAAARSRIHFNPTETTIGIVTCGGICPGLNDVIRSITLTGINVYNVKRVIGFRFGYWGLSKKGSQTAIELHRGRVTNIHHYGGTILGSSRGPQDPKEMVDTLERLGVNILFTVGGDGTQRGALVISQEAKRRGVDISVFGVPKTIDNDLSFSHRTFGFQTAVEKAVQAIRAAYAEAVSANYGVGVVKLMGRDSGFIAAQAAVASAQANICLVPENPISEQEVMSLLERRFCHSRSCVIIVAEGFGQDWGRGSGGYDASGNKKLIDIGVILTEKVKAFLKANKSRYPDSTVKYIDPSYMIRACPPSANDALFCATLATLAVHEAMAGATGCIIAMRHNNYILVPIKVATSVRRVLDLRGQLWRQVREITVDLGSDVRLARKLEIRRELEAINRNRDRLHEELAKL
Procedure, shortened: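 In this biochemical qHTS validation, titrated compounds were tested against 1.25 nM PFK with 0.1 mM ATP and 0.5 mM F6P. Percent activity came from controls lacking or containing enzyme.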

[14] = Validation screen for small molecules that induce genotoxicity in human embryonic kidney (HEK293T) cells expressing luciferase-tagged ELG1 (AID 493106)
Procedure, shortened: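 qHTS format; 2,000 HEK293T ELG1-luc cells/well; 23 nL compound via pin tool; 16 hr, 37 °C/5% CO2; ONE-Glo, 30 min RT; luminescence read.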

[15] = molecular target: Thyrotropin-releasing hormone receptor (Homo sapiens) (UniProt P34981); experiment: qHTS for Small Molecule Agonists and Allosteric Enhancers of Human TRH Receptor: Validation Screen for Agonists (AID 493127;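 active means calcium activation more than 3 SD above the typical response in the agonist read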;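 further: intracellular calcium rise by fluo-8 fluorescence before TRH EC20 addition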); conditions: TRH receptor agonist cell assay; at 2 µM; stronger effect = higher value
Thyrotropin-releasing hormone receptor (Homo sapiens), sequence (P34981 whole entry, looked up): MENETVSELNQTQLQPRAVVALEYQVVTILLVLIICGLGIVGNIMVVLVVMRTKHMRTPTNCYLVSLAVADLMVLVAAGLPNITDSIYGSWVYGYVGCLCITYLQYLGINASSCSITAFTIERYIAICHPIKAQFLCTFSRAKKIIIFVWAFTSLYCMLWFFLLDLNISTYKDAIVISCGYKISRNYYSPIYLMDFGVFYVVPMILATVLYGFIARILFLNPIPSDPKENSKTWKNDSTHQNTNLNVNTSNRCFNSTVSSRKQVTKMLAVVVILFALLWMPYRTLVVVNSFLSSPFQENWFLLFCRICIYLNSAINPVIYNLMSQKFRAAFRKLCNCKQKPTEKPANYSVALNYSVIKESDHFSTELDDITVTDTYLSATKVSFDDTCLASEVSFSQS
Procedure, shortened: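 Read-out: intracellular calcium release measured kinetically by FDSS (fluo-8, ex 480/em 530 nm), 1 reading/s after a 10-cycle baseline. TRHR cells, 2000/well, cultured 18 h at 33.5C, dye-loaded at room temp. Compound-evoked positive calcium signal flags agonists.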

[16] = qHTS for Inhibitors of Cell Surface uPA Generation: Validation Assay (AID 493164);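 further: RAW 264.7 macrophage cells exposed to compound for 18 h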
Procedure, shortened: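 Compounds are titrated over seven points (2.45 nM–38.3 uM final) onto pre-plated RAW 264.7 cells and incubated for 18 h. Retained intracellular ATP, measured with ATP-Lite, indicates blocked lethal factor entry.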

[17] = molecular target: Galactokinase (Homo sapiens) (UniProt P51570); experiment: qHTS Validation Assay for Inhibitors of Human Galactokinase (GALK) (AID 493189)
Procedure, shortened: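 GALK (5 nM) with 35 uM ATP and 100 uM galactose in HEPES pH8.0, MgCl2, NaCl, DTT, BSA; 1 h at room temperature. Residual ATP read by Kinase-Glo Plus luminescence after 10 min.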

[18] = molecular target: ATPase family AAA domain-containing protein 5 (Homo sapiens) (UniProt Q96QE3); experiment: Validation screen for small molecules that inhibit ELG1-dependent DNA repair in human embryonic kidney (HEK293T) cells expressing luciferase-tagged ELG1 (AID 493107); further: nearly all actives have a fitted effect of over 70% in size; further: potency means the concentration at half of the fitted maximal effect
ATPase family AAA domain-containing protein 5 (Homo sapiens), sequence (Q96QE3 whole entry, looked up, the tested form may be a part): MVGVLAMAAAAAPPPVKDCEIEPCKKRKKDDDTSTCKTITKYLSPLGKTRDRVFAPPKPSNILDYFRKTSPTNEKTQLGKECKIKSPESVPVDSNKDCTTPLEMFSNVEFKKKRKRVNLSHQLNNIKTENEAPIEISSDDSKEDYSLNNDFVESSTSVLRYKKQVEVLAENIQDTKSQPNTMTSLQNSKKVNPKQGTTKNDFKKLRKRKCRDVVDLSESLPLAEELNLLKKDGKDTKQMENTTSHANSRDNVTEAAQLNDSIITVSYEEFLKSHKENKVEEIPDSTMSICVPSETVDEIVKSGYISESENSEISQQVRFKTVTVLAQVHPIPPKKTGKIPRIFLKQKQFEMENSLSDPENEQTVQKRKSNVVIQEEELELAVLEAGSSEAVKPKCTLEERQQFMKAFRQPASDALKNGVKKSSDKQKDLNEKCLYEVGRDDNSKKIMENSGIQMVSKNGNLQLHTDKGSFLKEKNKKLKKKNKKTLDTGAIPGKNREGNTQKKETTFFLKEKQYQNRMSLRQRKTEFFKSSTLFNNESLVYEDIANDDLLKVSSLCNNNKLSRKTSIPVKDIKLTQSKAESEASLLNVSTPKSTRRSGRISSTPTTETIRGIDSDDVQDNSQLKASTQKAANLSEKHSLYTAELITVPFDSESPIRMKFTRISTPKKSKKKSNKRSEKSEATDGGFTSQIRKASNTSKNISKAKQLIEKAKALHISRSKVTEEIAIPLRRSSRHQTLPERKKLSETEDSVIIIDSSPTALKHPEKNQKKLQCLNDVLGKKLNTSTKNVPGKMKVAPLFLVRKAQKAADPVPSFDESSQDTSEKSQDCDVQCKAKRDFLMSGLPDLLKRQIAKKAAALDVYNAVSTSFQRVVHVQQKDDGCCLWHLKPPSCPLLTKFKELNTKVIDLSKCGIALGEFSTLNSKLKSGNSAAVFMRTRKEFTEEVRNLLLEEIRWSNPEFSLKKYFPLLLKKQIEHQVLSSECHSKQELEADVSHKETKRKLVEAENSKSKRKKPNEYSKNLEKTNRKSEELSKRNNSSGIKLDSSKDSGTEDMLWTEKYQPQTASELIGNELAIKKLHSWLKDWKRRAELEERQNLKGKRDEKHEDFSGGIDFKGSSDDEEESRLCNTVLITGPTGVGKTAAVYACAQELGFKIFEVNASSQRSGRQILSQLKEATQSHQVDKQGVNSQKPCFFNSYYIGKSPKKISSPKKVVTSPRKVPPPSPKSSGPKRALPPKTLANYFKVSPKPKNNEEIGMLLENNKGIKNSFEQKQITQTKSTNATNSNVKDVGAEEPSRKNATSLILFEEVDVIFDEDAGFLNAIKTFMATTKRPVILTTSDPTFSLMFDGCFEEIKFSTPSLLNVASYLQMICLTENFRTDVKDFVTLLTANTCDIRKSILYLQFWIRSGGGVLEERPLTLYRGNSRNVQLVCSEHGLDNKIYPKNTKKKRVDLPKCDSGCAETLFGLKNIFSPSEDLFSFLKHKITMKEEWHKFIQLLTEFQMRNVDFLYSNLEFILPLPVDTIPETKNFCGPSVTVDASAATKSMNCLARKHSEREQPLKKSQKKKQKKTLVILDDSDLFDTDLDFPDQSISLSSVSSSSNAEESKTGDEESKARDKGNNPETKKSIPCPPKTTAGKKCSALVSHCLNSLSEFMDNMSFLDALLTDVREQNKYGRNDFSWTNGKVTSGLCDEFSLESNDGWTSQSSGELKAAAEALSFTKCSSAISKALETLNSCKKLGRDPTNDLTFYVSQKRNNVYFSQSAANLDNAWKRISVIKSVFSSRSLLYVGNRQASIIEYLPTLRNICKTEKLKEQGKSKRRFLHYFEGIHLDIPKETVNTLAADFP
Procedure, shortened: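 ELG1-luciferase HEK293T reporter; 5-fluorouridine + compound/DMSO, 16 hr, 37 °C, 5% CO2; ONE-Glo 30 min RT; luminescence read, qHTS format.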

[19] = Nrf2 qHTS screen for inhibitors: Validation (AID 493153; active means well fitted inhibition curve with a large enough effect in the main read-out, with a control signal flat, not every such curve was filed as active); conditions: Potency: luciferase luminescence; viability change: measured here: cytotoxicity max response
Procedure, shortened: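 Concentration-response test in A549 ARE_Fluc reporter cells (5% FBS OPTI-MEM), compound exposure 18-24 h at 37°C, 5% CO2. Cell viability measured first by CellTiter-Fluor fluorescence; ARE-driven luciferase luminescence then measured as Nrf2 activity.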

Compound	Potency [1]	outcome [2]	Potency [3]	Potency [4]	Potency [5]	Potency [6]	outcome [7]	outcome [8]	outcome [9]	Potency [10]	Potency [11]	Potency [12]	Potency [13]	Potency [14]	activation [15]	outcome [16]	Potency [17]	Potency [18]	Potency [19]	viability change [19] [%]
CN(C)c1nc(N(C)C)nc(N(C)C)n1	inactive	inactive	inactive	inactive	inactive	inactive	inactive	inactive	inactive	inactive	inactive	inactive	inactive	inactive	0.188% (inactive)	inactive	inactive			
CCc1cccc2c3c([nH]c12)C(CC)(CC(=O)O)OCC3 (stereo not given)	inactive	inactive	inactive	inactive	inactive	inactive	inactive	inactive	inactive	inactive	inactive	inactive		inactive		inactive	inactive	inactive		
COc1nc(C)nc(Cl)c1NC1=NCCN1	inactive	inactive	inactive	inactive	inactive	inactive	inactive	inactive	inactive	inactive	inactive	inactive	inactive	inactive	0.688% (inactive)	inactive	inactive	inactive		
O=C1c2c(O)ccc(O)c2C(=O)c2c(NCCNCCO)ccc(NCCNCCO)c21	2.08 µM (active)	inactive	inactive	2.99 µM (active)	2.82 µM (active) and 6.7 µM (active)	5.62 µM (active)	inactive	inactive	inactive	inactive	inactive	inactive	inactive	inactive	0.938% (inactive)	inactive	inactive	4.61 µM (active)		
CC(C)NCC(O)COc1ccc(CCOCC2CC2)cc1 (stereo not given)	inactive	inactive	inactive	inactive	inactive	inactive	inactive	inactive		inactive	inactive	inactive		inactive		inactive	inactive	inactive	inactive	-1.98
CC(CCc1ccc(O)cc1)NCCc1ccc(O)c(O)c1 (stereo not given)	13.1 µM (active)	inactive	inactive	inactive	inactive		inactive	inactive	inactive	inactive		inactive		inactive	1.06% (inactive)	inactive	inactive		inactive	2.92
O=C(C1CCCCC1)N1CC(=O)N2CCc3ccccc3C2C1 (stereo not given)	inactive	inactive	inactive	inactive	inactive	inactive	inactive	inactive		inactive	inactive	inactive		inactive	0.312% (inactive)	inactive	inactive	inactive		
Cc1cc(C(C)(C)C)c(O)c(C)c1CC1=NCCN1	inactive	inactive	inactive	inactive	inactive	inactive		inactive	inactive	inactive	inactive	inactive		inactive	1.19% (inactive)	inactive	inactive		inactive	1.24
Cc1cn([C@H]2C=C[C@@H](CO)O2)c(=O)[nH]c1=O	inactive	inactive	inactive	inactive	inactive	inactive	inactive	inactive	inactive	inactive	inactive	inactive	inactive	inactive		inactive	inactive		inactive	0.63
CCC1(c2ccccc2)C(=O)NCNC1=O	inactive	inactive	inactive	inactive	inactive	inactive	inactive	inactive	inactive	inactive	inactive	inactive				inactive	inactive	inactive	inactive	0.001
NCCS(=O)(=O)O	inactive	inactive	inactive	inactive	inactive	inactive	inactive	inactive	inactive	inactive	inactive	inactive		inactive	1.12% (inactive)	inactive	inactive		inactive	-6.75
NC(CO)C(=O)NNCc1ccc(O)c(O)c1O (stereo not given)	inactive	inactive	4.23 µM (active)	inactive	31.6 µM (active)	35.5 µM (active)	inactive		inactive	inactive	inactive	inactive		inactive		inactive	inactive		inactive	-7.62
CN1CCC(=C2c3ccccc3CC(=O)c3sccc32)CC1	inactive	inactive	inactive	inactive	inactive		inactive	inactive	inactive	inactive	inactive	2 µM (active)		inactive		inactive	inactive	inactive	inactive	-3.17
OCCN(CCO)c1nc(N2CCCCC2)c2nc(N(CCO)CCO)nc(N3CCCCC3)c2n1	9.28 µM (active)	inactive	inactive	inactive	inactive	inactive	inactive			10 µM (active)	2.91 µM (active)			inactive	25.4% (inactive)	inactive	inactive			
CCCCc1oc2ccccc2c1C(=O)c1cc(I)c(OCCN(CC)CC)c(I)c1	9.28 µM (active)	inactive	inactive	inactive	inactive	44.7 µM (active)	inactive	inactive	inactive	inactive	inactive			inactive	1.56% (inactive)		inactive		inactive	8.23
